# Source: PubChem BioAssay AID2685 (National Center for Advancing Translational Sciences (NCATS), 2010)
# Among all 320,000 compounds or so, about 2,100 (0.66%) were called active. About 53% were inconclusive and are not listed. The call rests on the fitted dose curve; in most records, active means well fitted inhibition curve with a large enough effect in the signal ratio, with a control signal flat (not every such curve was filed as active); inconclusive means small, poorly fitted or top-dose-only effect, or effect the other way, or a change in a side signal; inactive means flat fitted curve, though single readings scatter; the % refers to the signal ratio. What follows is part of a selection rich in actives, with near analogues and random picks from the rest.
# Experiment: qHTS Assay for Lipid Storage Modulators in Drosophila S3 Cells;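 on cell number change: cells counted by Cell Tracker Red CMTPX staining in the red channel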; on lipid storage change, negative = inhibition: on the % scale 0 is the no-effect control and ±100 the full control effect
# Details: BODIPY lipid droplet fluorescence, 18-24 h, cells fed with added oleic acid; cell number change: measured here: cell count max response; series mostly up to 46.1 µM; lipid storage change, negative = inhibition: at the top concentration
# In short: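 Drosophila S3 cells got compounds at several concentrations plus oleic acid (400 uM solution). Laser-scanning cytometry with 488 nm excitation read lipid droplets at 500-530 nm and cells at 575-640 nm. Percent activity was relative to 20 uM Triacsin C.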
# Potency means the concentration at half of the fitted maximal effect.
Structure (SMILES),"lipid storage change, negative = inhibition",cell number change,outcome,Potency
COc1ccc(S(=O)(=O)N(C)c2ccc(C(=O)N3CCCC3)cc2)cc1,14.8% (inactive),18.3%,–,–
CCN1CCN(C(C)C(=O)Nc2c(C)n(C)n(-c3ccccc3)c2=O)CC1 (stereo not drawn),12.9% (inactive),-2.1%,–,–
CCCCS(=O)(=O)N1CCC(C(=O)NCC2CCCO2)CC1 (stereo not drawn),0.205% (inactive),5.96%,–,–
CC(C)C(C(=O)Nc1ccc2c(c1)OCO2)N1C(=O)c2ccccc2C1=O (stereo not drawn),–,-19.4%,inactive,–
Cc1noc(NS(=O)(=O)c2ccc(NC(=O)CCn3c(=O)oc4ccccc43)cc2)c1C,–,–,inactive,–
COCCCNC(=O)CS(=O)Cc1nc(-c2ccccc2C)oc1C (stereo not drawn),5.85% (inactive),-1.92%,–,–
CC(=O)NC(C)C(=O)OCc1ccc(Cl)cc1Cl (stereo not drawn),–,–,inactive,–
COc1ccc(S(=O)(=O)N(C)c2ccc(C(N)=O)cc2)cc1,–,–,–,18.4 µM (active)
COc1ccc(NC(=O)c2cccc(N3C(=O)C4C5C=CC(C6CC56)C4C3=O)c2)c(OC)c1 (stereo not drawn),–,–,–,5.17 µM (active)
O=[N+]([O-])c1ccc(S(=O)(=O)CC2CSc3nc4ccccc4n32)cc1 (stereo not drawn),–,-0.884%,–,32.6 µM (active)
Cc1c2cnn(CC(=O)NCc3ccccn3)c(=O)c2c(C)n1Cc1ccccc1,6.37% (inactive),-4.61%,–,–
COc1ccc(N2C(=O)CSC2c2ccccc2)cc1 (stereo not drawn),3.7% (inactive),14.6%,–,–
CC1(C)CSC(=NCc2ccccc2)N1C(=O)c1cccc([N+](=O)[O-])c1,–,13.5%,inactive,–
O=C(O)CN1C(=O)CSc2ccccc21,-0.578% (inactive),2.34%,–,–
Cc1cccc(NC(=O)c2ccc(NCCc3ccccc3)c([N+](=O)[O-])c2)c1,–,11.4%,–,16.4 µM (active)
Cc1c([N+](=O)[O-])c([N+](=O)[O-])nn1CC(=O)NCCc1ccccc1,-10.5% (inactive),2.95%,–,–
COc1cccc(CNC(=O)COC(=O)c2nc(Cl)c(Cl)c(Cl)c2Cl)c1,–,-29.4%,–,14.6 µM (active)
COc1ccccc1C(=O)Nc1ccc(Br)c2cccnc12,–,-27.2%,–,1.64 µM (active)
CC(C)NCC(O)COCCOc1ccc(Br)cc1 (stereo not drawn),0.83% (inactive),23.8%,–,–
COc1ccc(S(=O)(=O)N(C)c2ccc(C(=O)N3CCOCC3)cc2)cc1OC,–,–,inactive,–
O=C(NCCc1ccc(Cl)cc1)c1ccc2c(c1)OCO2,-3.03% (inactive),–,–,–
O=C(CNc1ccc(F)cc1)N/N=C/c1c(O)ccc2ccccc12,-10.8% (inactive),-11.6%,–,–
COC(=O)C1CSc2[nH]c(=O)sc2C1c1ccc(OC)c(OC)c1 (stereo not drawn),-1.45% (inactive),-7%,–,–
CC1(C(=O)OCc2cc(=O)n3cc(Br)ccc3n2)CC1(Cl)Cl (stereo not drawn),28.5% (inactive),20.1%,–,–

Structure (SMILES),"lipid storage change, negative = inhibition",cell number change,outcome,Potency
COC(=O)c1c(NC(=O)c2ccoc2C)sc(C)c1C,28.5% (inactive),20.9%,–,–
COc1ccc(CCNC(=O)CCCn2c(=O)c3cccn3c3cccnc32)c(OC)c1,–,-19.3%,–,16.4 µM (active)
O=S(=O)(c1ccccc1)c1nc(-c2ccccc2)oc1N1CCCC1,1.16% (inactive),–,–,–
CCOC(=O)c1ccccc1NC(=O)C1CCCO1 (stereo not drawn),0.203% (inactive),2.7%,–,–
COc1ccc(S(=O)(=O)N(CC(=O)NCCC(C)C)c2ccccc2)cc1OC,-27.8% (inactive),-21.6%,–,–
Cc1ccc(-c2cc(C(=O)NC3CCCC3)no2)cc1,71.1% (inactive),-1.32%,–,–
COC(=O)c1ccc(COc2ccccc2OC)o1,20.1% (inactive),-9.22%,–,–
O=C(Nc1ccc(Cl)c([N+](=O)[O-])c1)c1ccco1,–,-24.9%,inactive,–
CC(=O)Nc1ccc(S(=O)(=O)NNC(=O)CCC(=O)Nc2cc(C)ccc2C)cc1,–,1.21%,–,2.31 µM (active)
CC(C)C(=O)Nc1ccc(-c2nc3ncccc3o2)cc1,-16.9% (inactive),0.493%,–,–
COc1ccc(CN2CCN(Cc3cc4ccccc4o3)CC2CCO)c(F)c1 (stereo not drawn),24.4% (inactive),5.21%,–,–
CCOC(=O)C1=NN(c2cccc(Cl)c2)C2=NC(C)=C(C(=O)OC)C(c3cccs3)N12 (stereo not drawn),-3.04% (inactive),-18.3%,–,–
COc1ccc(NC(=O)C2CCCN2c2nn3c(=O)cc(C)nc3s2)cc1 (stereo not drawn),-9.15% (inactive),13.8%,–,–
Cc1ccccc1NC(=O)CN1CCN(C(=O)c2ccco2)CC1,–,25%,inactive,–
CNc1c(NS(=O)(=O)c2ccc(OC)c(Cl)c2)c(=O)oc2ccccc12,–,-27.3%,–,16.4 µM (active)
CCN(CC)S(=O)(=O)c1ccc2oc(C(=O)NCC3COc4ccccc4O3)c(C)c2c1 (stereo not drawn),–,-14.2%,–,0.461 µM (active)
CC(C)CCN1CC(C(=O)NC(C)C)CC1=O (stereo not drawn),1.74% (inactive),-5.32%,–,–
COc1ccc([C@@H]2C[C@@H](c3ccccc3)Oc3cc(OC)c(OC)c(OC)c32)cc1,–,-1.66%,inactive,–
CCOC(=O)C1=CN(c2cccc(F)c2)C=C(C(=O)OCC)C1c1cc(OC)c(O)c([N+](=O)[O-])c1,–,–,inactive,–
COc1ccc(N(C(C)C(=O)NC2CCCCCC2)S(C)(=O)=O)cc1 (stereo not drawn),–,22.1%,–,5.17 µM (active)
O=C(NCCc1nc2ccccc2[nH]1)/C(=C/c1ccco1)NC(=O)c1ccc(Br)o1,-4.25% (inactive),-2.37%,–,–
COc1ccc(N(C(=O)c2snc(C(N)=O)c2N)C(C(=O)NC2CCCCC2)c2ccc(F)cc2)c(OC)c1 (stereo not drawn),–,–,–,13 µM (active)
CC(C)N1CCc2c(sc(NC(=O)c3ccc(S(=O)(=O)N4CCOCC4)cc3)c2C(N)=O)C1,-5.59% (inactive),0.268%,–,–
CC(C)(C)Cc1nnc(NS(=O)(=O)c2ccc(F)cc2)s1,–,-2.36%,–,0.0517 µM (active)

Structure (SMILES),"lipid storage change, negative = inhibition",cell number change,outcome,Potency
Cc1cccn2c(=O)nc(SCC(=O)NCc3ccccc3)nc12,14.2% [at 0.0737 µM] (inactive),26.3%,–,–
O=C(CSc1ccccc1)NCc1ccco1,6.48% (inactive),-1.34%,–,–
CC(=O)Nc1ccc(Nc2c([N+](=O)[O-])c(=O)n(-c3ccccc3)c3ccccc23)cc1,2.41% (inactive),12.5%,–,–
COc1cccc(C(=O)Nc2nc3ccccc3[nH]2)c1,-0.695% (inactive),17.8%,–,–
COc1ccc(NC(=O)CCS(=O)(=O)c2ccc(Cl)cc2)cc1,–,–,inactive,–
CCN1CCc2c(sc(NC(=O)c3ccc(S(=O)(=O)N(C)CC4CCCO4)cc3)c2C(N)=O)C1 (stereo not drawn),–,-26.3%,–,2.91 µM (active)
Cc1cc(C)nc(NS(=O)(=O)c2ccc(NC(=O)CN3C(=O)c4ccccc4C3=O)cc2)n1,–,-6.03%,–,6.51 µM (active)
Clc1ccccc1C1CC(c2ccccc2)=Nc2ccccc2N1 (stereo not drawn),-0.673% (inactive),-20.8%,–,–
CC(=O)N1CCc2cc(Br)cc(S(=O)(=O)N3CCCCCC3)c21,1.88% (inactive),-5.11%,–,–
O=C(Nc1nnc(S(=O)(=O)N2CCCCCC2)s1)c1cccc(Br)c1,-11.2% (inactive),16.5%,–,–
CCC(C)(C)n1nnnc1C(c1cc2cc(C)cc(C)c2[nH]c1=O)N1CCCC1 (stereo not drawn),8.01% (inactive),6.4%,–,–
COC(=O)c1cn(NC(=O)c2ccncc2)c(=O)c2ccccc12,12.8% (inactive),-18.7%,–,–
COc1ccc(CN2CCCC(C(=O)N3CCCCC3)C2)c(OC)c1 (stereo not drawn),–,-9.62%,–,18.4 µM (active)
COc1ccc(CNC(=O)c2ccc3c(c2)NC(=O)C(C)S3)cc1 (stereo not drawn),-0.216% (inactive),-2.51%,–,–
COc1ccc(C(c2nnnn2C(C)C)N2CCN(C(=O)c3ccco3)CC2)cc1 (stereo not drawn),–,10.1%,–,0.0259 µM (active)
Cc1cccc(C(=O)NCC(=O)OCc2cc(=O)n3ccsc3n2)c1,18.6% (inactive),-4.9%,–,–
CN(CC(=O)OCC(=O)c1c(N)n(C)c(=O)n(C)c1=O)S(=O)(=O)c1ccc(Cl)cc1,-4.29% (inactive),-11.5%,–,–
Cc1ccc(N2CCN(S(=O)(=O)N3CCCCCC3)CC2)cc1Cl,2.16% (inactive),8.56%,–,–
CCOc1c(Br)cc(CNc2ccc(N3CCOCC3)cc2)cc1OC,-18.5% (inactive),-20.8%,–,–
Cc1ccc(S(=O)(=O)N2CCc3ccccc3C2CN2C(=O)c3ccccc3C2=O)cc1 (stereo not drawn),–,–,inactive,–
CCOC(=O)c1cc(-c2ccc(OC)cc2)n(CCC(=O)NC2CCN(Cc3ccccc3)CC2)c1C,4.21% (inactive),11%,–,–
COc1ccc(OCC(=O)OCC(=O)NC2CCCCC2C)cc1 (stereo not drawn),-7.59% (inactive),5.06%,–,–
CC(=O)Nc1ccc(NC(=O)c2cc(-n3cnnc3)ccc2Cl)cc1,–,–,inactive,–
CC(C)(C)c1nc(CN2CCOCC2)cc(CN2CCOCC2)c1O,–,19.4%,inactive,–

Structure (SMILES),"lipid storage change, negative = inhibition",cell number change,outcome,Potency
COC(=O)c1sc(=S)n(-c2ccccc2)c1N,–,–,–,11.6 µM (active)
CCOc1ccccc1CNCc1ccc(C(=O)O)cc1,16% (inactive),10.5%,–,–
CC(=O)N1N=C(c2ccc(Cl)cc2)CC1c1ccco1 (stereo not drawn),26.9% (inactive),10.2%,–,–
CCCNC(=O)c1ccc2c(c1)S(=O)(=O)c1ccccc1C2=O,–,6.31%,inactive,–
O=C(NCc1ccco1)/C(=C/c1cccc(C(F)(F)F)c1)c1nc2ccccc2[nH]1,2.93% (inactive),-4.5%,–,–
CCOc1cc(/C=C/C(=O)O)ccc1OCc1ccccc1,–,8.37%,inactive,–
COc1ccc(CNC(=O)C2=CC(c3ccc(OC)cc3)=NS(=O)(=O)N2C)cc1,-22.8% (inactive),-7.78%,–,–
COc1cccc(NC(=O)c2ccc(CN3CCc4ccccc4C3)cc2)c1,–,26.4%,inactive,–
CCCn1c(=N)n(CC(O)c2ccco2)c2ccccc21 (stereo not drawn),-3.06% (inactive),16.8%,–,–
O=C(Nc1ccccn1)c1cc(-n2cnnc2)ccc1Cl,1.83% (inactive),-4.08%,–,–
O=C(/C=C/c1ccc(F)cc1)N1CCN(c2ncccn2)CC1,-0.413% (inactive),20.7%,–,–
Cc1cc(C)nc(SCc2cn3c(C)cccc3n2)n1,22.7% (inactive),13.2%,–,–
CCOc1ccc(NC(=O)CCS(=O)(=O)c2ccc(C)cc2)cc1,–,9.92%,inactive,–
O=C(CCN1CCN(CCO)CC1)Nc1ccc(F)c(F)c1,–,1.67%,–,6.51 µM (active)
Cc1ccc(S(=O)(=O)N2CCOC2CNC(=O)C(=O)NCCc2c[nH]c3ccccc23)cc1 (stereo not drawn),6.05% [at 9.22 µM] (inactive),24.7%,–,–
Cc1oc2c(cc(NS(=O)(=O)c3ccc4c5c(cccc35)C(=O)N4)c3ccccc32)c1C(=O)OC(C)C,-3.12% (inactive),10.8%,–,–
CCOC(=O)Cn1nc(C)c(NC(=O)CCc2ccccc2)c1C,-3.97% (inactive),12.6%,–,–
COc1cccc(/C=C2/C(=O)NN(c3ccc(F)cc3)C2=O)c1,69% (inactive),8.15%,–,–
CCOc1ccc2ccccc2c1/C=N\NC(=O)c1ccc([N+](=O)[O-])cc1,–,-16.1%,–,6.51 µM (active)
CC1Cc2cc(/C(O)=C3/C(=O)C(=O)N(CC4CCCO4)C3c3ccco3)ccc2O1 (stereo not drawn),–,9.06%,inactive,–
CCCn1c(C(O)c2ccc(OC)cc2)nc2ccccc21 (stereo not drawn),0.274% (inactive),0.04%,–,–
